Compound activity (PubChem BioAssay)
A selection: hits, their analogues and other compounds. The true share with any hit is near 19%.
DT40 TDP1 CPT: growth inhibition of DT40 Tdp1-/-;hTDP1 cells with camptothecin (screen for TDP1 inhibitors). chicken DT40 Tdp1-/-;hTDP1 cells + 20 nM CPT, ATP luminescence, 48 h. Potency, µM (series often up to 46.2 µM), usual class: inhibitors. hit rate 12% among 420,000. AID 686979; note: nearly all actives have a fitted effect of over 55% in size
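Chicken DT40 Tdp1-/- cells complemented with human TDP1, 400 cells/well, exposed to compounds plus 20 nM camptothecin for at least 48 h at 37 C; viability read as ATP content by CellTiter-Glo luminescence.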
Chronic BCR inh: chronic active BCR signaling inhibition | ABC-DLBCL IkBa-CBG/CBR reporter, luminescence ratio, 4 h | hit rate 0.05% among 340,000 | Potency, µM (highest dose often 46.1 µM), usual class: inhibitors | AID 493014; active = well fitted inhibition curve with a large enough effect in the signal ratio, with a control signal flat, not every such curve was filed as active; inconclusive = small, poorly fitted or top-dose-only effect, or effect the other way, or a change in a side signal; the % refers to the signal ratio
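Compounds up to 46 uM were incubated four hours with TMD8 cells whose green CBG68 luciferase is fused to IkappaBalpha; red CBR luminescence normalised the signal, and concentration-effect curves were fitted to fusion, red and ratio data.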
DT40 TDP1 no CPT: qHTS for Inhibitors of human tyrosyl-DNA phosphodiesterase 1 (TDP1): qHTS in cells in absence of CPT | DT40 Tdp1-/- hTDP1 cells, no CPT, ATP luminescence, 48 h | Potency, µM (titrated, usually from 46.2 µM), most hits filed as inhibitors | hit rate 15% among 420,000 | AID 686978, 2013; note: nearly all actives have a fitted effect of over 55% in size
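DT40 Tdp1-/-;hTDP1 cells, no CPT (DMSO vehicle only), 400 cells/well; compounds pin-transferred; ≥48 hr, 37 °C; CellTiter-Glo 30 min RT dark, luminescence read.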
IL1B secr inh: inflammasome signaling inhibition, IL-1 beta readout; AID 743279; hit rate 4.7% among 360,000; activity change, % at 57.5 µM; THP-1 LPS/ATP IL-1B secretion, AlphaLISA, 16 h; stronger effect = lower value; in the data active = activity change below about -50%; inconclusive = mostly about -30% to -49%
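THP-1 cells pretreated 1 hr with compounds (up to 57.5 uM final), then stimulated with LPS (250 ng/mL final) plus ATP (1.25 mM final); secreted IL-1B measured by AlphaLISA after 16 hr, decreased signal indicating inhibition.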
MCF10A rerep: inducers of DNA re-replication in MCF 10A breast cells; MCF 10A DNA re-replication, Hoechst nuclear intensity, 48 h; Potency, µM (series often up to 46.1 µM), most hits filed as activators; hit rate 2.9% among 350,000; note: nearly all actives have a fitted effect of over 50% in size
SW480 rerep: DNA re-replication induction in SW480 cells | SW480 DNA re-replication, Hoechst DNA content imaging, 48 h | Potency, µM (doses to about 46.1 µM), most hits filed as activators | hit rate 1.8% among 340,000; note: nearly all actives have a fitted effect of over 55% in size
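Readout is total intensity of Hoechst-stained nuclei, excited at 405 nm and collected at 500-530 nm. Compound treatment lasted 48 hr at 37 C in 5% CO2 before staining.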
Hits are given with their value; i = inactive; ? = inconclusive; nt = no result shown; [ ] = another dose, or the depositor's remark. Unless noted, calls come from the whole dose curve; as a rule, active = well fitted curve in the direction sought with a large enough effect; inconclusive = small, poorly fitted or top-dose-only effect, or another doubt; inactive = no such curve, though single readings can be large; an effect the other way counts as inactive or inconclusive.

SMILES	DT40 TDP1 CPT	Chronic BCR inh	DT40 TDP1 no CPT	IL1B secr inh	MCF10A rerep	SW480 rerep
O=C(NCCCN1CCOCC1)c1cnccn1	i	i	i	i	i	i
CCN1CCC(N(Cc2cccc(OC)c2)C(=O)Nc2ccc(C)cc2Cl)CC1	?	nt	18.4µM	nt	nt	nt
CCOC(=O)c1cnc2c(C)cc(C)cc2c1NCCCN1CCOCC1	?	i	?	-71	i	i
Cc1ccn2c(C(C)O)nnc2c1 (centres undefined)	i	nt	i	i	nt	nt
C=CCN1C(=O)/C(=C/c2ccc(O)cc2)S/C1=N/c1nccs1	i	i	?	?	23.1µM	i
CCCCCCCCCCCCCCC(O)C[N+](C)(CCO)CCO (centres undefined)	2.3µM	nt	3.7µM	-100	?	?
COc1cccc(CNC(=O)c2cc3ccc4cccnc4c3[nH]2)c1	i	nt	i	nt	nt	nt
CCOC(=O)C1(C)CCCCCN1C(=O)c1ccc(C(=O)OC)cc1 (centres undefined)	?	nt	?	i	nt	nt
CC1=CC(=C(c2ccc(N)cc2)c2ccc(N)cc2)C=CC1=N	2.7µM	nt	3µM	nt	i	i
COc1ccc(N=Cc2ccc(N(CCC#N)CCC#N)cc2)cc1	i	nt	i	i	i	i
CCSc1nc(-c2ccco2)ccc1C#N	23.1µM	i	?	i	i	i
CC1CC(C)CN(CCOCCSc2ccccc2)C1 (centres undefined)	?	i	16µM	i	?	i
COc1cccc(NC(=O)CSc2nc(O)c(C)c(=O)n2-c2ccc(C)cc2)c1	i	i	i	?	i	i
Cc1ccc(C(=O)C=Cc2cccc(C)c2)cc1	?	nt	18.4µM	i	18.4µM	?
CCOc1ccc(N(c2nc(-c3ccc(OC)c(OC)c3)no2)c2nc(-c3ccc(OC)c(OC)c3)no2)cc1	i	nt	i	nt	nt	nt
CCN(C(=O)CN1C(=O)S/C(=C\c2cccc(OC)c2)C1=O)C1CCS(=O)(=O)C1 (centres undefined)	?	i	i	i	i	i
COc1ccc(CNC(=O)c2ccc(NC(=O)C3=CSCCO3)cc2)cc1	?	?	i	i	i	?
CCc1nc2c(OCC3CCCCC3)cccn2c1N(C)C(=O)c1ccc(C)cc1	21µM	nt	15µM	i	nt	nt
O=C(Nc1cccc2ccccc12)C12CC3CC(C1)CC(n1cnc([N+](=O)[O-])n1)(C3)C2	23µM	?	26µM	i	i	?
COC(=O)C(CCSC)NC(=O)c1cc2c(n(-c3ccc(C)cc3)c1=O)CC(C)(C)CC2=O (centres undefined)	i	nt	i	nt	nt	nt
Cc1ccc(C)c(N2CCN(C(=O)C3CCC3)CC2)c1	i	i	i	i	i	i
O=C(Nc1cc(F)ccc1F)C1CCCN(c2ncnc3c2nc2n3CCCCC2)C1 (centres undefined)	14.6µM	i	13µM	i	i	i
O=C(NCc1ccc(Cl)cc1)c1ccc(Cn2c(=O)c3cccn3c3cccnc32)cc1	i	nt	i	nt	nt	nt
CCOc1ccc(C(=O)NCC(=O)NCC(c2cccs2)N2CCOCC2)cc1 (centres undefined)	i	i	i	i	i	?
Brc1cccc(-c2nc3cccnc3nc2-c2cccc(Br)c2)c1	?	i	16µM	i	?	i
N#C/C(=C1/C(=O)Nc2ccc(Br)cc21)c1ccccn1	?	i	?	-62	i	i
CCOC(=O)CSc1nc2cc(C)ccc2cc1C#N	13µM	i	10µM	i	?	i
O=C(CNc1cc(S(=O)(=O)N2CCCC2)ccc1OCC(F)(F)F)Nc1ccc(SC(F)F)cc1	1.8µM	i	3.7µM	-68	i	i
COc1ccc(S(=O)(=O)N2CCC(c3cc(-c4cccc5ccccc45)n[nH]3)CC2)cc1	?	i	?	i	i	i
